# The campaign covered roughly 39,000 compounds. About 3,300 (8.5%) were called active. Shown is part of a subset that was picked to be rich in actives.
# Tested on: HepG2
# Experiment: cytotoxicity call (relative viability < 0.9)
# Settings: 10 µM
row,SMILES,cytotoxicity call
1,Cc1ccc(S(=O)(=O)Nc2ccc3c(c2)CC(=O)N([C@H](C)CO)C[C@H](C)[C@H](CN(C)Cc2ccc(-c4ccccc4)cc2)O3)cc1,active
2,C[C@H](CO)N1C[C@H](C)[C@H](CN(C)S(=O)(=O)c2cccs2)Oc2ncc(C#Cc3cccc(F)c3)cc2C1=O,inactive
3,CC(/C=C/C(=O)NO)=C\c1ccccc1OCc1cn(C[C@@H]2CCCN2S(=O)(=O)c2ccc(C)cc2)nn1,active
4,CC(C)NC(=O)Nc1ccc2c(c1)C(=O)N([C@@H](C)CO)C[C@@H](C)[C@@H](CN(C)Cc1ccc(C(F)(F)F)cc1)OCCCC[C@H](C)O2,inactive
5,C[C@H]1CN([C@@H](C)CO)C(=O)c2cc(NS(=O)(=O)c3ccc(F)cc3)ccc2O[C@@H]1CN(C)Cc1ccc(-c2ccccc2)cc1,active
6,COc1cccc(-c2ccc3c(c2)O[C@@H](CN(C)C(=O)C2CCOCC2)[C@H](C)CN([C@@H](C)CO)S3(=O)=O)c1,inactive
7,C[C@@H]1CN([C@@H](C)CO)C(=O)c2cc(NC(=O)Nc3cccc4ccccc34)ccc2O[C@@H]1CN(C)Cc1ccccc1,active
8,Cc1cc(CCC[C@H](CC(=O)NO)C(=O)N[C@H](C(=O)N[C@H](C)c2ccccc2)C(C)(C)C)ccc1-c1ccccc1,active
9,C[C@@H]1CN([C@@H](C)CO)C(=O)c2cc(NC(=O)Nc3ccc4c(c3)OCO4)ccc2O[C@H]1CN(C)C(=O)Nc1cccc2ccccc12,inactive
10,C[C@@H]1CCCCO[C@H](CN(C)CC2CCCCC2)[C@H](C)CN([C@H](C)CO)C(=O)c2cc(NS(=O)(=O)c3cccs3)ccc2O1,inactive
11,C[C@@H]1CN([C@H](C)CO)C(=O)c2cc(NC(=O)Nc3ccc(C(F)(F)F)cc3)ccc2O[C@@H]1CN(C)Cc1ccc(C(F)(F)F)cc1,active
12,COc1ccccc1S(=O)(=O)N1C[C@@H](O)COC[C@@H]2O[C@@H](CC(=O)O)CC[C@H]21,inactive
13,OCCC[C@@H](O)c1ccc(OCCO)cc1,inactive
14,C[C@H]1CN([C@@H](C)CO)C(=O)c2cccc(NC(=O)Nc3ccc(C(F)(F)F)cc3)c2O[C@@H]1CN(C)Cc1ccc(Oc2ccccc2)cc1,inactive
15,C[C@@H]1CCCCO[C@H](CN(C)Cc2ccc(C(F)(F)F)cc2)[C@@H](C)CN([C@H](C)CO)C(=O)c2cc(NC(=O)c3ccccc3)ccc2O1,inactive
16,C[C@@H]1CN([C@H](C)CO)C(=O)c2c(c3ccccc3n2C)-c2ccccc2CO[C@@H]1CN(C)Cc1ccc(C(F)(F)F)cc1,inactive
17,O=C(C[C@H]1C[C@H]2c3cc(NC(=O)Nc4ccccc4F)ccc3O[C@H]2[C@H](CO)O1)NCc1ccc(Oc2ccccc2)cc1,inactive
18,Cc1ccc(S(=O)(=O)N(C)C[C@@H]2OCCCC[C@@H](C)Oc3ccc(NS(=O)(=O)c4ccc(F)cc4)cc3C(=O)N([C@H](C)CO)C[C@H]2C)cc1,active
19,C[C@H]1CN([C@@H](C)CO)C(=O)Cc2cc(NC(=O)C3CC3)ccc2O[C@@H]1CN(C)Cc1ccc2c(c1)OCO2,inactive
20,COc1ccc(NC(=O)Nc2cccc3c2O[C@H](CN(C)Cc2ccc(-c4ccccc4)cc2)[C@H](C)CN([C@H](C)CO)C3=O)cc1,active
21,COc1ccc(S(=O)(=O)N[C@@H]2CC[C@@H](CC(=O)N3CCC(Cc4ccccc4)CC3)O[C@H]2CO)cc1,inactive
22,Cc1ccc(S(=O)(=O)N(C)C[C@H]2Oc3ccc(NS(=O)(=O)c4c(C)noc4C)cc3CC(=O)N([C@@H](C)CO)C[C@@H]2C)cc1,inactive

row,SMILES,cytotoxicity call
1,COc1ccc([Si](C)(C)[C@@H]2[C@@H](CCO)O[C@]3(C(=O)N(Cc4cccc(N5C(=O)c6ccccc6Oc6ccccc65)c4)c4ccccc43)[C@H]2C)cc1,active
2,C[C@H](CO)N1C[C@H](C)[C@H](CN(C)Cc2ccc(-c3ccccc3)cc2)Oc2ccc(NC(=O)CCC(F)(F)F)cc2C1=O,active
3,COC(=O)N[C@H](C(=O)N1CC2(CC2)C[C@H]1c1nc(-c2ccc3c(c2)C(F)(F)c2cc(-c4ccc5nc([C@@H]6[C@H]7CC[C@H](C7)N6C(=O)[C@@H](NC(=O)OC)C(C)C)[nH]c5c4)ccc2-3)c[nH]1)C(C)C,inactive
4,COc1cccc(S(=O)(=O)Nc2ccc3c(c2)[C@@H]2C[C@H](CC(=O)NC4CCCCC4)O[C@@H](CO)[C@@H]2O3)c1,inactive
5,O=C(O)C(O)C(O)C(OC1OC(CO)C(O)C(O)C1O)C(O)CO (stereo not drawn),inactive
6,COc1ccc(NC(=O)Nc2ccc3c(c2)C(=O)N([C@@H](C)CO)C[C@H](C)[C@@H](CN(C)Cc2ccc(C(F)(F)F)cc2)OCCCC[C@H](C)O3)cc1,inactive
7,CC(C)NC(=O)Nc1ccc2c(c1)CC(=O)N([C@H](C)CO)C[C@H](C)[C@H](CN(C)S(=O)(=O)c1ccc(F)cc1)O2,inactive
8,O=C1CC[C@H](C(=O)N2CCCCC2)N1,inactive
9,O=C(O)CC[C@H]1CCCCN1,inactive
10,C[C@H]1CN([C@@H](C)CO)C(=O)c2cccc(NS(=O)(=O)c3ccccc3)c2O[C@@H]1CN(C)Cc1ccc(Cl)c(Cl)c1,inactive
11,C[C@@H]1CCCCO[C@H](CN(C)Cc2ccc(C(F)(F)F)cc2)[C@H](C)CN([C@@H](C)CO)C(=O)c2cc(NC(=O)NC3CCCCC3)ccc2O1,active
12,C[C@H](CO)N1C[C@H](C)[C@H](CN(C)C(=O)NC2CCCCC2)Oc2c(NS(=O)(=O)c3cn(C)cn3)cccc2C1=O,inactive
13,COc1ccc2c3c(n(c2c1)C)[C@H](CO)N(C[C@]13CCN(CC1)C(=O)c1cccnc1)C(=O)c1cccnc1,inactive
14,O=C(CCCCCCC(=O)Nc1ccc([C@H]2O[C@@H](COc3ccccc3)C[C@H](c3ccccc3)O2)cc1)NO,inactive
15,C[C@@H]1CCCCO[C@@H](CN(C)S(=O)(=O)c2cccs2)[C@@H](C)CN([C@@H](C)CO)C(=O)c2cc(NC(=O)c3ccccc3)ccc2O1,inactive
16,CS(=O)(=O)N1CCOC[C@]2(CN(C(=O)c3ccc[nH]3)CCO2)C1,inactive
17,C[C@H](CO)N1C[C@H](C)[C@H](CN(C)C(=O)Nc2ccc(C(F)(F)F)cc2)Oc2c(NC(=O)c3nc4ccccc4s3)cccc2C1=O,inactive
18,COc1ccc(C#Cc2cnc3c(c2)C(=O)N([C@H](C)CO)C[C@H](C)[C@H](CN(C)S(=O)(=O)c2ccc(C#N)cc2)O3)cc1OC,inactive
19,C[C@H]1CN([C@@H](C)CO)C(=O)c2cccc(NC(=O)Nc3cccc4ccccc34)c2O[C@H]1CN(C)CC1CCCCC1,inactive
20,C[C@H]1CCCCO[C@H](CN(C)C(=O)C2CCCCC2)[C@@H](C)CN([C@@H](C)CO)C(=O)c2cc(NS(=O)(=O)c3ccc(F)cc3)ccc2O1,inactive
21,[O-][NH2+][O-],inactive
